Results from PubChem BioAssay (EPA / NIEHS).
Values joined by “and” are separate entries in the source; they are usually repeats but may differ in a detail not shown here. Equal entries are not always repeated. Records with an inconclusive call do not appear. More than one record can exist for a structure, and the calls need not agree. Active and inactive are the calls of the source. The calls were made as follows, unless noted: active = hit-call score of the fitted dose curve at least 0.9, where 1 is the maximum; inconclusive = response in the unintended direction; inactive = score below 0.9.

How the values were obtained:
[1] = biological target: rat Peripheral-type Benzodiazepine Receptor (PBR), Tspo (gene 24230) (UniProt P16257); assay: NVS_MP_rPBR: NovaScreen (NVS) Membrane Protein Assay for rat Peripheral-type Benzodiazepine Receptor (PBR) (AID 2283335)
Chain of rat Peripheral-type Benzodiazepine Receptor (PBR), Tspo (gene 24230) (P16257 whole entry, looked up): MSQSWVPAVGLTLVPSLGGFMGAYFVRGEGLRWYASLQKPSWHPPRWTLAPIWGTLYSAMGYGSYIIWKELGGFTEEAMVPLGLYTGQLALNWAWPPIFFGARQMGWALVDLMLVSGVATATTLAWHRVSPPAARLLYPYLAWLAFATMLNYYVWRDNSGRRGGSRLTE
Procedure, shortened: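 Radioligand displacement, rat kidney membrane prep, 1 h exposure, filter-based scintillation read; DMSO baseline, loss-of-signal scored. Primary screen at 25 uM in duplicate, actives followed up in concentration series.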

NCBI gene 100848466 = assay: NVS_NR_bPR: NovaScreen (NVS) Nuclear Receptor Binding Assay for bovine Progextron Receptor (PR) (AID 2283343);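 as to AC50: actives lower bound radioligand signal below DMSO meaning displacement of the label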
Procedure, shortened: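 Bovine uterine membrane preparation, cell-free; radioligand competitive displacement measured by scintillation counting 18 hours after dosing. Loss of signal versus DMSO baseline indicates binding; primary HTS single concentration 25 uM in duplicate, actives followed in concentration series.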

[2] = biological target: Bile acid receptor (Homo sapiens) (UniProt Q96RI1); assay: NVS_NR_hFXR_Agonist: NovaScreen (NVS) Nuclear Receptor Binding Assay for human Farnesoid X Receptor Agonism (FXR) (AID 2283347)
Chain of Bile acid receptor (Homo sapiens) (Q96RI1 whole entry, looked up): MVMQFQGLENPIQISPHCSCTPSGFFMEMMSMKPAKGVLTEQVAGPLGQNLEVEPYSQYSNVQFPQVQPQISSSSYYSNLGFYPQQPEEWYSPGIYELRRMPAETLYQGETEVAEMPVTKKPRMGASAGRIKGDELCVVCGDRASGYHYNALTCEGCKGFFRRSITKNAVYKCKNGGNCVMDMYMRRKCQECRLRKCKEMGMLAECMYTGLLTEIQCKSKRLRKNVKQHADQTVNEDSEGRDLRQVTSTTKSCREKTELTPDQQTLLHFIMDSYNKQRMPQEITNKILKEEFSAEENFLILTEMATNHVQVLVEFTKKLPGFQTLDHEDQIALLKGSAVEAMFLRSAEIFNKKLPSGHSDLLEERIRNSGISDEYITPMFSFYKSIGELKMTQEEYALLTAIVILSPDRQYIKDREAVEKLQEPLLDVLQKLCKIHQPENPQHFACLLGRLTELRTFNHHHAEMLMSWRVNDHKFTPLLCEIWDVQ
Procedure, shortened: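 Cell-free TR-FRET binding assay with extracted human FXR protein, agonist format, read 1 h after dosing. Primary screen at 25 uM single concentration in duplicate, actives retested in concentration series; gain of signal versus DMSO.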

[3] = biological target: Estrogen receptor (Homo sapiens) (UniProt P03372); assay: NVS_NR_hER: NovaScreen (NVS) Nuclear Receptor Binding Assay for human Estrogen Receptor (ER) (AID 2283348)
Chain of Estrogen receptor (Homo sapiens) (P03372 whole entry, looked up, the tested form may be a part): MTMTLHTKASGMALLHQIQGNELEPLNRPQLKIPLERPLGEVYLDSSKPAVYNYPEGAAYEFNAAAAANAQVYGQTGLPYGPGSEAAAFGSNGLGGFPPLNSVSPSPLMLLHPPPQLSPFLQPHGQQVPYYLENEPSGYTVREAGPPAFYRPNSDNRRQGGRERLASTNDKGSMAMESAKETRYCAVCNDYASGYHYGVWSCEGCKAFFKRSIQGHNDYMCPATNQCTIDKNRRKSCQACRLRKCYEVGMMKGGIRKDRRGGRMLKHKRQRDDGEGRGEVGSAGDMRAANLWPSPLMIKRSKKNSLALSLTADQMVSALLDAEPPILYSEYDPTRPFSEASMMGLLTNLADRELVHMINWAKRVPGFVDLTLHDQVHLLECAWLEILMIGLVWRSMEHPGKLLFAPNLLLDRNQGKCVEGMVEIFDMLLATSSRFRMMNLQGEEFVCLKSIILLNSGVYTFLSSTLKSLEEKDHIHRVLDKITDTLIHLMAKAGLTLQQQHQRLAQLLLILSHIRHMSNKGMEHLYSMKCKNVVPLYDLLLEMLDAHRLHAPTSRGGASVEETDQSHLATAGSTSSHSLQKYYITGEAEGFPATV
Procedure, shortened: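 Cell-free radioligand binding with protein extracted from MCF7 cells; scintillation counting 18 hours after dosing. Loss of signal versus DMSO baseline read as displacement; primary single-concentration screen at 25 uM in duplicate, actives retested in concentration series.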

[4] = biological target: Estrogen receptor (Homo sapiens) (UniProt P03372); assay: OT_ER_ERaERa_1440: Odyssey Thera (OT) 24-hour HEK293T Protein-Complementation Assay for Estrogen Receptor-alpha/-alpha Homodimer (AID 2283349);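 also: hits raise fluorescence above DMSO for agonists and antagonists alike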
Procedure, shortened: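 Readout is the rise in mean fluorescence from reporter fragment complementation when ERα LBD (aa 310-547) units dimerize in HEK293T cells. Measured 24 h after dosing and analysed as increase over DMSO control.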

[5] = biological target: Estrogen receptor (Homo sapiens) (UniProt P03372); assay: OT_ER_ERaERa_0480: Odyssey Thera (OT) 8-hour HEK293T Protein-Complementation Assay for Estrogen Receptor-alpha/-alpha Homodimer (AID 2283351);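 also: rise in fluorescence from reassembled reporter fragments on ERα LBD homodimer in nucleus or whole cell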
Procedure, shortened: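 Binding reporter in which dimerisation of ERα LBD (aa 310-547) fusions reconstitutes a fluorescent reporter in HEK293T cells. Compounds incubated 8 h; mean fluorescence intensity increase versus DMSO scored.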

[6] = biological target: Estrogen receptor (Homo sapiens) + Estrogen receptor beta (Homo sapiens) (UniProt P03372+Q92731); assay: OT_ER_ERaERb_0480: Odyssey Thera (OT) 8-hour HEK293T Protein-Complementation Assay for Estrogen Receptor-alpha/-beta Heterodimer (AID 2283352)
Chain of Estrogen receptor (Homo sapiens) + Estrogen receptor beta (Homo sapiens) (P03372 whole entry, looked up): as the sequence (P03372 whole entry, looked up, the tested form may be a part) above
Chain of Estrogen receptor (Homo sapiens) + Estrogen receptor beta (Homo sapiens) (Q92731 whole entry, looked up): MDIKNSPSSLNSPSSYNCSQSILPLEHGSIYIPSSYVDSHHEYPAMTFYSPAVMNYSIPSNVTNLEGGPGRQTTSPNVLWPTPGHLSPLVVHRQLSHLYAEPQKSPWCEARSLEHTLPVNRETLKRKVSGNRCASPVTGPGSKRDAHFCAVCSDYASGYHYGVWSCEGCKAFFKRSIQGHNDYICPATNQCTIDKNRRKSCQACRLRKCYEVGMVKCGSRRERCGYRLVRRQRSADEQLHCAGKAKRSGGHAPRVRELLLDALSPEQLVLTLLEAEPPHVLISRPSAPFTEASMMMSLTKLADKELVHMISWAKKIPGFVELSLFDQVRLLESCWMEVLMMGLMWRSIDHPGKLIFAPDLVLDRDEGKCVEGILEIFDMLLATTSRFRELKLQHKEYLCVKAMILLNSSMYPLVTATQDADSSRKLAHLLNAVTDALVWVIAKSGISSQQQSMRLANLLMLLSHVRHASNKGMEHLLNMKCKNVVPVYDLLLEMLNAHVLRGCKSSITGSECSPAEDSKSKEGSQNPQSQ
Procedure, shortened: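 Compound added to HEK293T cells carrying split-reporter-tagged ER-alpha and ER-beta LBDs, incubated 8 hours, then imaged by laser scanning cytometer. Signal rise in nucleus, or nucleus and cytoplasm, over vehicle was fitted in the positive direction.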

[7] = biological target: bovine Estrogen Receptor (ER), ESR1 (gene 407238) (UniProt P49884); assay: NVS_NR_bER: NovaScreen (NVS) Nuclear Receptor Binding Assay for bovine Estrogen Receptor (ER) (AID 2283345);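 also: actives lower the bound radioligand count which means they displace the ER ligand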
Chain of bovine Estrogen Receptor (ER), ESR1 (gene 407238) (P49884 whole entry, looked up): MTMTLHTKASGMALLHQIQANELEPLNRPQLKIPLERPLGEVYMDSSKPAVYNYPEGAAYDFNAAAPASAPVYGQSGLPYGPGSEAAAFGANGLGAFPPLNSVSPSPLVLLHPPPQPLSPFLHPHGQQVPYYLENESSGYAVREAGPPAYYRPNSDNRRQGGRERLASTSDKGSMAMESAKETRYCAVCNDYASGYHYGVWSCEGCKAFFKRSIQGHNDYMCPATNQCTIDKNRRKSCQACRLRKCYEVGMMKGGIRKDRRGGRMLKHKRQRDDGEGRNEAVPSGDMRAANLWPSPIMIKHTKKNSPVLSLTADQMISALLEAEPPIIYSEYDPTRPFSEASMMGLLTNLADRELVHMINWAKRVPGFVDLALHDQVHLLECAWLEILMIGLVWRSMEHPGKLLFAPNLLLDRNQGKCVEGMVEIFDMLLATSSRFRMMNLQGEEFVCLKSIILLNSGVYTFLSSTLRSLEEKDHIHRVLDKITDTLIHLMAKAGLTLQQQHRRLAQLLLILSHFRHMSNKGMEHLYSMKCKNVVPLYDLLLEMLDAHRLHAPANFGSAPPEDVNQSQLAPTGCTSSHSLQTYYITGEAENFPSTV
Procedure, shortened: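 Cell-free radioligand binding with bovine uterine membrane extracts, read 18 hours after dosing by scintillation counting. Loss of signal versus DMSO baseline indicates displacement. Primary screen run in duplicate at 25 uM, actives followed in concentration series.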

[8] = biological target: chimpanzee Androgen Receptor (AR), AR (gene 747460) (UniProt O97775); assay: NVS_NR_cAR: NovaScreen (NVS) Nuclear Receptor Binding Assay for chimpanzee Androgen Receptor (AR) (AID 2283346);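 also: radioligand displacement from AR measured by scintillation counting in a cell-free assay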
Chain of chimpanzee Androgen Receptor (AR), AR (gene 747460) (O97775 whole entry, looked up): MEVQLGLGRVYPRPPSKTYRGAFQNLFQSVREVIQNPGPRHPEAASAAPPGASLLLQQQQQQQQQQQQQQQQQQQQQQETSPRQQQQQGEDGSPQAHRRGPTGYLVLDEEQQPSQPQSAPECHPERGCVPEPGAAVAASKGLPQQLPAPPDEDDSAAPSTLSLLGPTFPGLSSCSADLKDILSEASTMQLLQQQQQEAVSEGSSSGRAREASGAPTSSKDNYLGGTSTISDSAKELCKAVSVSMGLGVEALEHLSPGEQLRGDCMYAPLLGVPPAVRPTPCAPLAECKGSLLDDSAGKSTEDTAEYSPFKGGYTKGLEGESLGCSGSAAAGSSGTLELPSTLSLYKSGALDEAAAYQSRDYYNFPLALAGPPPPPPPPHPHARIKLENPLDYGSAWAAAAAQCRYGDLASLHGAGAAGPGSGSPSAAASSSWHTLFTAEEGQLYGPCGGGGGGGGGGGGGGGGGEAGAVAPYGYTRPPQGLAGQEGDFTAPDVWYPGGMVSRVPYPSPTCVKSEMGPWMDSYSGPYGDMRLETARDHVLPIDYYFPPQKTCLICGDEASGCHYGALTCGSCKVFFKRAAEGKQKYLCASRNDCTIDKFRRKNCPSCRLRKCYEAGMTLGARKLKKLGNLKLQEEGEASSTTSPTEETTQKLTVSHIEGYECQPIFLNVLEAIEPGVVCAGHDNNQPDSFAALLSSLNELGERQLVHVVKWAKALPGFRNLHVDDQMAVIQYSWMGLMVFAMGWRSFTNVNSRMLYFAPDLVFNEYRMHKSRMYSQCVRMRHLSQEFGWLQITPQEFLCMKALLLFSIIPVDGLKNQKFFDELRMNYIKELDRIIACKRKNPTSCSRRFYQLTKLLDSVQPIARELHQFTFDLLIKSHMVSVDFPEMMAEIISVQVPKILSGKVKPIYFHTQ
Procedure, shortened: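 Cell-free radioligand displacement using receptor protein extracted from Sf9/Sf21 cells; bound radioligand measured by scintillation counting 72 hours after chemical dosing. Loss of signal versus DMSO baseline indicates binding; primary screen single-concentration in duplicate at 25 uM, actives followed in concentration series.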

[9] = test system: guinea pig Histamine Receptor (H2), gene 100729734; assay: NVS_GPCR_gH2: NovaScreen (NVS) G Protein-Coupled Receptor Assay for guinea pig Histamine Receptor (H2) (AID 2283342)
Procedure, shortened: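 Radioligand displacement on guinea pig striatal membranes, 1 h after dosing, filter-based scintillation counting; loss of signal versus DMSO. Single-point screen at 25 uM in duplicate, then concentration-response up to 50 uM.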

[10] = biological target: rat Glutamate, MK-801 Agonist Site (GluNMDA_MK801), Grin1 (gene 24408) (UniProt P35439); assay: NVS_LGIC_rGluNMDA_MK801_Agonist: NovaScreen (NVS) Ligand-Gated Ion Channel Assay for rat Glutamate, MK-801 Agonist Site (GluNMDA_MK801) (AID 2283340)
Procedure, shortened: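 Radioligand binding at MK-801 site in rat forebrain membranes, 1.5 h incubation, filter-based scintillation counting. Initially 25 uM in duplicate; actives then run in concentration-response up to 50 uM, fitted for gain of signal versus DMSO.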

[11] = biological target: human Constitutive Androstane Receptor (CAR), NR1I3 (gene 9970) (UniProt Q14994); assay: NVS_NR_hCAR_Antagonist: NovaScreen (NVS) Nuclear Receptor Binding Assay for human Constitutive Androstane Receptor Antagonism (CAR) (AID 2283344)
Chain of human Constitutive Androstane Receptor (CAR), NR1I3 (gene 9970) (Q14994 whole entry, looked up): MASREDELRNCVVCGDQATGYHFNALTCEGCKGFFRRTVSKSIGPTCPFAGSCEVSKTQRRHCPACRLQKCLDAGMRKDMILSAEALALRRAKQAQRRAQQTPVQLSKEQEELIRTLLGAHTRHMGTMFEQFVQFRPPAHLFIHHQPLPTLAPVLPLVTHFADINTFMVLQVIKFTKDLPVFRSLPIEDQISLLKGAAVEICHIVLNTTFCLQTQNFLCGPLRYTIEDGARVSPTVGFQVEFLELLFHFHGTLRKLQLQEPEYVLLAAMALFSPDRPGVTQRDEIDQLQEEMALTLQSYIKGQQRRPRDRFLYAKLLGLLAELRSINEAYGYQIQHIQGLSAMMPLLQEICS
Procedure, shortened: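 Cell-free TR-FRET binding read 1 h after dosing, antagonist mode; loss of signal versus DMSO baseline. Primary screen in duplicate at a single 25 uM; actives retested in concentration series.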

[12] = biological target: Glutamate receptor ionotropic, kainate 1 (Rattus norvegicus) (UniProt P22756); assay: NVS_IC_rKAR: NovaScreen (NVS) Ion Channel Assay for rat Kainic Acid Receptors (KAR) (AID 2283334; active = hit-call score of the fitted dose curve at least 0.9, where 1 is the maximum; inactive = score below 0.9)
Chain of Glutamate receptor ionotropic, kainate 1 (Rattus norvegicus) (P22756 whole entry, looked up): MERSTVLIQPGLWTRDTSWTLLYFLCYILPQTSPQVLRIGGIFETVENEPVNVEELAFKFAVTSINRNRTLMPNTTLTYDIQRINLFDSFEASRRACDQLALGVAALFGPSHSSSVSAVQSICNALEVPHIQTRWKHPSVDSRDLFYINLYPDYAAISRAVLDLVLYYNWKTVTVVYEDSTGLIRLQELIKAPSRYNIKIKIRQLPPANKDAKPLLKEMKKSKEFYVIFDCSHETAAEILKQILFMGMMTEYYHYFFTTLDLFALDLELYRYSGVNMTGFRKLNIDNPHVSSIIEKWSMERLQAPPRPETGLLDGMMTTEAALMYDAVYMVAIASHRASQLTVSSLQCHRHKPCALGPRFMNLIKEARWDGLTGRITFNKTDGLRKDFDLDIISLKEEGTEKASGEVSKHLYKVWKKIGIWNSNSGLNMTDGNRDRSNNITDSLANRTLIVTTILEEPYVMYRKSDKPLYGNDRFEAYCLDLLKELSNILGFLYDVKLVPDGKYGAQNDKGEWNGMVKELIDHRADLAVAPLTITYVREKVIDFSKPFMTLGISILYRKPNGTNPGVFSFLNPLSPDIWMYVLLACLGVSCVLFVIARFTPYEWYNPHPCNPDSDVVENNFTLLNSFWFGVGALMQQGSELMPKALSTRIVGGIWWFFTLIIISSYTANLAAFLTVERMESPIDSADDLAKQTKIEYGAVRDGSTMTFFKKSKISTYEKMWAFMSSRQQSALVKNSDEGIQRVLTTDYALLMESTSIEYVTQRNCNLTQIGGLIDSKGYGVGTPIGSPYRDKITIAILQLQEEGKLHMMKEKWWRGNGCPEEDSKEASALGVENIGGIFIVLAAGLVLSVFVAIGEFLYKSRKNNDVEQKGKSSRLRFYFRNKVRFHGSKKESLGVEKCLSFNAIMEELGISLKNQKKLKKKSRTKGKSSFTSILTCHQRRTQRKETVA
Procedure, shortened: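 Radioligand displacement binding using rat forebrain membranes, 1 h incubation, filter-based scintillation counting. Screened in duplicate at 25 uM, with actives retested in concentration-response up to 50 uM; fitted against DMSO.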

[13] = biological target: Bile acid receptor (Homo sapiens) (UniProt Q96RI1); assay: NVS_NR_hFXR_Antagonist: NovaScreen (NVS) Nuclear Receptor Binding Assay for human Farnesoid X Receptor Antagonism (FXR) (AID 2283350)
Procedure, shortened: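 Cell-free TR-FRET ligand-binding read-out on human FXR (NR1H4) in antagonist mode, measured 1 h after dosing. Primary screen in duplicate at 25 uM, actives retested in concentration series; signal loss scored versus DMSO.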

[14] = biological target: Small conductance calcium-activated potassium channel protein 1 (Rattus norvegicus) (UniProt P70606); assay: NVS_IC_rKCaCh: NovaScreen (NVS) Ion Channel Assay for rat Potassium Channel, Ca2+ Act., VI (KCaCh) (AID 2283336)
Procedure, shortened: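 Radioligand binding to rat forebrain membranes, cell-free, read 1 hour after dosing by filter-based scintillation counting. Compounds first run in duplicate at 25 uM, actives then in concentration series; loss of signal vs DMSO indicates displacement.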

[15] = NVS_IC_rCaBTZCHL: NovaScreen (NVS) Ion Channel Assay for Calcium Channel, Type L, Benzothiazepine Site (CaBTZCHL) (AID 2283337)
Procedure, shortened: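 Competitive displacement of a site-specific radioligand from rat cortex membranes, measured as signal loss against DMSO baseline by filter radiodetection after 1.5 h. Single-point 25 uM primary screen.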

[16] = biological target: human Androgen Receptor (AR), AR (gene 367) (UniProt P10275); assay: NVS_NR_hAR: NovaScreen (NVS) Nuclear Receptor Binding Assay for human Androgen Receptor (AR) (AID 2283332)
Procedure, shortened: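 Actives from a duplicate 25 uM single-point screen went on to concentration series. Read-out after 20 h was scintillation counting of displaced radioligand in LnCAP extract, with DMSO as baseline.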

[17] = biological target: Voltage-gated inwardly rectifying potassium channel KCNH2 (Homo sapiens) (UniProt Q12809); assay: NVS_IC_hKhERGCh: NovaScreen (NVS) Ion Channel Assay for human Potassium Channel ERG (KhERGCh) (AID 2283333)
Procedure, shortened: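 Cell-free radioligand competition binding on hERG protein extracted from CHO cells, read by filter-based scintillation counting 0.75 h after dosing. Primary screen at 25 uM in duplicate, actives followed in concentration series. Signal loss fitted versus DMSO.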

[18] = biological target: bovine Gamma-Aminobutyric Acid Type A Receptor Agonist (GABAR Agonist), GABRA1 (gene 780973) (UniProt P08219); assay: NVS_LGIC_bGABAR_Agonist: NovaScreen (NVS) Ligand-Gated Ion Channel Assay for bovine Gamma-Aminobutyric Acid Type A Receptor Agonist (GABAR Agonist) (AID 2283338)
Procedure, shortened: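 Radioligand binding to bovine cerebellar membranes in agonist format, read by filter-based scintillation counting after 1 h. Primary screen in duplicate at 25 uM, with actives followed in concentration series. Gain of signal versus DMSO.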

Measured: AC50

COP(=S)(OC)Oc1nc(Cl)c(Cl)cc1Cl
inactive: [2] | [3] | [4] | [5] | [6]
active: [1] 7 µM | NCBI gene 100848466 17.3 µM

C=CC1(C)OC(=O)N(c2cc(Cl)cc(Cl)c2)C1=O (centres undefined)
active: [1] 2.19 µM and 1.01 µM and 693 nM
inactive: [1] | NCBI gene 100848466 | [7] | [8] | [3] | [4] | [5] | [6]

C=CCC1=C(C)C(OC(=O)C2C(C=C(C)C)C2(C)C)CC1=O (centres undefined)
inactive: [1] | [9] | [7] | [8] | [2] | [3] | [4] | [5]

CNC(=S)S
inactive: [1] | [10] | [11] | [4] | [5] | [6]

COc1cnc(OC)n2nc(NS(=O)(=O)c3c(OCC(F)F)cccc3C(F)(F)F)nc12
inactive: [12] | [7] | [3] | [4] | [5] | [6]

CC1COC(Cn2cncn2)(c2ccc(Oc3ccc(Cl)cc3)cc2Cl)O1 (centres undefined)
inactive: [1] | [9] | [4] | [5]

C#CCOS(=O)OC1CCCCC1Oc1ccc(C(C)(C)C)cc1 (centres undefined)
active: [1] 14.5 µM
inactive: NCBI gene 100848466 | [11] | [4] | [13] | [5] | [6]

CCCCC(CC)COC(=O)c1ccccc1C(=O)OCC(CC)CCCC (centres undefined)
active: [1] 15.6 µM | [4] 66 µM | [6] 66.9 µM
inactive: NCBI gene 100848466 | [11] | [7] | [3] | [5]

CCNc1nc(Cl)nc(NCC)n1
inactive: [1] | [11] | [7] | [4] | [5] | [6]

C=CCC1=C(C)[C@@H](OC(=O)[C@@H]2[C@@H](C=C(C)C)C2(C)C)CC1=O
active: [1] 37.7 µM
inactive: [4] | [5]

CON(C)C(=O)Nc1ccc(Cl)c(Cl)c1
active: [1] 4.62 µM [middle of 4 runs] | [8] 15.3 µM
inactive: [14] | NCBI gene 100848466 | [11] | [3] | [4] | [5]

CO/C=C(/C(=O)OC)c1ccccc1Oc1cc(Oc2ccccc2C#N)ncn1
active: [1] 3.17 µM [middle of 4 runs] | [15] 6.63 µM and 15.4 µM
inactive: [12] | [10] | NCBI gene 100848466 | [11] | [7] | [3] | [4] | [5]

CN(C)C(=S)SSC(=S)N(C)C
active: [1] 11 µM | [13] 8.97 µM
inactive: [9] | [4] | [5]

CCCC1COC(Cn2cncn2)(c2ccc(Cl)cc2Cl)O1 (centres undefined)
active: [16] 18.1 µM | [1] 12.3 µM | NCBI gene 100848466 17.9 µM | [11] 11.8 µM and 25 µM | [8] 9.99 µM
inactive: [17] | [9] | [4] | [5]

CCOC(=O)C(Cl)Cc1cc(-n2nc(C)n(C(F)F)c2=O)c(F)cc1Cl (centres undefined)
active: [1] 16.1 µM
inactive: [4] | [5]

CCCCNC(=O)OCC#CI
active: [1] 12.8 µM and 10.7 µM
inactive: [18] | [9] | NCBI gene 100848466 | [7] | [3] | [4] | [5]

CCCCOC(=O)c1ccccc1C(=O)OCCCC
active: [1] 13.4 µM and 15.5 µM | [4] 35.4 µM and 46.5 µM and 60 µM | [5] 46.7 µM and 37.4 µM and 35.4 µM | [6] 33.1 µM and 25.9 µM and 23.5 µM
inactive: [18] | NCBI gene 100848466 | [11] | [7] | [8] | [3]

COC(=O)N(OC)c1ccccc1COc1ccn(-c2ccc(Cl)cc2)n1
active: [1] 0.26 µM
inactive: [11] | [4] | [5] | [6]

Oc1ccccc1-c1ccccc1
active: NCBI gene 100848466 31.3 µM | [8] 11.2 µM and 25.5 µM | [6] 66 µM
inactive: [1] | [4] | [5] | [6]

COc1ccc(C(c2ccc(OC)cc2)C(Cl)(Cl)Cl)cc1
inactive: [1] | NCBI gene 100848466 | [11] | [7] | [3] | [13]
active: [3] 4.64 µM and 5.49 µM and 13.9 µM | [4] 13.8 µM and 21.6 µM and 14.4 µM | [5] 13 µM and 12.5 µM and 10.8 µM | [6] 4.23 µM and 12.5 µM and 9.58 µM
